Sampled rows, rich in hits. Any-hit rate of the full collection: about 9.4%.
ALDH1A1 inh: qHTS Assay for Inhibitors of Aldehyde Dehydrogenase 1 (ALDH1A1). Aldehyde dehydrogenase 1A1 (Homo sapiens), P00352. Purified ALDH1A1, NADH fluorescence, propionaldehyde substrate. Potency, µM (top dose mostly 75.3 µM), most hits filed as inhibitors. 7.3% of 220,000 active. AID 1030, 2008; active = well fitted inhibition curve with a large enough effect, not every such curve was filed as active; inconclusive = small, poorly fitted or top-dose-only effect, or another doubt; inactive = no such curve, though single readings can be large or run the other way
HttQ103 aggreg: qHTS Multiplex Assay to Identify Dual Action Probes in a Cell Model of Huntington: Aggregate Formation (GFP) | PC12 HttQ103-GFP aggregates, Acumen cytometry, 40 h | Potency, µM (highest dose often 46.1 µM), usual class: inhibitors | 1.1% of 220,000 active | AID 1688, 2009; also: nearly all actives have a fitted effect of over 60% in size
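Read-out: GFP aggregate count by laser scanning cytometer (488 nm excitation, 500-530 nm emission, 1–25 µm objects >6 SD above background). Cells: PC12, inducible HTTex1-Q103-GFP, 100 nM tebufenozide; compounds titrated.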
IMPase Li cell: qHTS Assay for Identifying the Cell-Membrane Permeable IMPase Inhibitors: Potentiation with Lithium. Potency, µM (titrated, usually from 59.4 µM), usual class: inhibitors. AID 1457, 2008. CHO-M1 cells, IP1 TR-FRET (IP-One), carbachol + lithium. 0.35% of 210,000 active;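 also: IP1 builds up when IMPase is blocked and the TR-FRET signal falls; nearly all actives have a fitted effect of over 50% in size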
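Test compounds were applied to CHO-M1 cells previously cultured for 16–30 h at 2000 per well. A small lithium amount accompanied them; after 30 min at 37C, IP1 was quantified by TR-FRET.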
HPGD inh: qHTS Assay for Inhibitors of HPGD (15-Hydroxyprostaglandin Dehydrogenase); AID 894, 2007; 15-hydroxyprostaglandin dehydrogenase [NAD(+)] (Homo sapiens), P15428; 4.3% of 150,000 active; purified HPGD, NADH fluorescence kinetic, PGE2 substrate; Potency, µM, most hits filed as inhibitors; active = well fitted inhibition curve with a large enough effect, not every such curve was filed as active; inconclusive = small, poorly fitted or top-dose-only effect, or another doubt; inactive = no such curve, though single readings can be large or run the other way
Target sequence (P15428 whole entry, looked up): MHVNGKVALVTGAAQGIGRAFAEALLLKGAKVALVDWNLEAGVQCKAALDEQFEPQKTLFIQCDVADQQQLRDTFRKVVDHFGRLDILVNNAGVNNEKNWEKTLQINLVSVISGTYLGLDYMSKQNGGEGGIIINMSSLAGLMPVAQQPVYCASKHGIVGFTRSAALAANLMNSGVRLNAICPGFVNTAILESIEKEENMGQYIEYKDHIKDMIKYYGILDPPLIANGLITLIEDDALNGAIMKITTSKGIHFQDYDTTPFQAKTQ
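20 nM HPGD preincubated 15 min at room temperature with compound in 50 mM Tris-HCl pH 8, 0.01% Tween 20. Started with 1 mM NAD+ and 30 uM prostaglandin E2; NADH fluorescence (360/450 nm) read 5 times over 30-s intervals, last minus first.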
IMPase cell inh: qHTS Assay for Identifying the Cell-Membrane Permeable IMPase Inhibitors; 120,000 tested, under 10 active; CHO-M1 cells, IP1 accumulation, HTRF TR-FRET ratio; AID 901, 2007; inhibition (IP1 accumulation), % at 46.1 µM; Inositol monophosphatase 1 (Rattus norvegicus), P97697; active = well fitted curve in the direction sought with a large enough effect in the signal ratio, not every such curve was filed as active; inconclusive = small, poorly fitted or top-dose-only effect, or a change in a side signal; inactive = no such curve, though single readings can be large or run the other way; the % refers to the signal ratio;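 also: cells stimulated with carbachol in lithium chloride buffer; higher means more IMPase inhibition seen as more IP1 and lower FRET ratio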
Target sequence (P97697 whole entry, looked up): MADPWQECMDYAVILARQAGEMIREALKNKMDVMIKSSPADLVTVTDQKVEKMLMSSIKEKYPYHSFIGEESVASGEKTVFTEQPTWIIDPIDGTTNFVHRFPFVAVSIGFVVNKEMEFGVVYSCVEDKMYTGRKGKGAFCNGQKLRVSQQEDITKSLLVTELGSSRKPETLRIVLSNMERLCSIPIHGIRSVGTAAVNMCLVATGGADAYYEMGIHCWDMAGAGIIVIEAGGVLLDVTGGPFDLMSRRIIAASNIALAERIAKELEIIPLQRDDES
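Seeded CHO-M1 cells were dosed with compound at up to 46 uM, stimulated with carbachol for 30 min, then lysed in IP-One detection reagents. Higher IP1 lowers the TR-FRET signal.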
HTT ATP protect: qHTS Multiplex Assay to Identify Dual Action Probes in a Cell Model of Huntington: Cytoprotection (ATP) | PC12 HTT-Q103 induced, cytoprotection, ATP luminescence, 40 h | Potency, µM (doses to about 56.4 µM), hits mostly activators | 0.14% of 230,000 active; also: nearly all actives have a fitted effect of over 45% in size
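PC12 cells stably carrying ecdysone-inducible Htt exon 1 (Q103)–GFP were induced with 100 nM tebufenozide (final) alongside library compounds in a dose series. Cytoprotection was scored as retained ATP by ATPlite luminescence.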
Hits are given with their value; – = inactive; ? = inconclusive; · = no result given; [ ] = dose if it differs, or a comment. Unless noted, calls follow the shape of the dose curve; as a rule, active = well fitted curve in the direction sought with a large enough effect; inconclusive = small, poorly fitted or top-dose-only effect, or another doubt; inactive = no such curve, though single readings can be large; an effect the other way counts as inactive or inconclusive.

SMILES | ALDH1A1 inh | HttQ103 aggreg | IMPase Li cell | HPGD inh | IMPase cell inh | HTT ATP protect
C=CCOC(=O)N[C@H](/C(C(=O)OC)=C(\C)NCc1ccccc1)c1cccc(C(F)(F)F)c1 | – | · | – | – | · | ?
Cc1cccc(CNc2ncnc3ccc(-c4ccccc4C#N)cc23)c1 | ? | · | – | ? | · | –
O=C(c1cc2ccccc2oc1=O)N1CCN(c2ccc(Cl)cc2)CC1 | · | · | · | · | – | ·
COc1cccc([C@@H]2Oc3ccc(Br)cc3C[C@H]2OC(=O)NS(=O)(=O)c2ccc(C)cc2)c1 | – | · | – | – | · | ?
CCOC(=O)c1ccc(NC(=S)NC2CCCC2)cc1 | – | – | – | – | · | ·
O=[N+]([O-])c1cccc(CSc2ncnc3ccccc23)c1 | 22µM | – | – | · | · | 2.2µM
C(=N/Nc1nnc2c(n1)[nH]c1ccccc12)/c1cccnc1 | –[13.5 µM] | · | – | – | · | –[10 µM]
COc1ccc(S(=O)(=O)Nc2cc3c4c(oc3c3ccccc23)CC(C)(C)CC4=O)cc1 | 3.2µM | – | – | – | – | –
COc1ccccc1[C@@H]1C(c2ccc(F)cc2)=NN(c2ccc(Br)cc2)[C@H]1C(=O)N1CCOC1=O | ? | · | – | – | · | –
Cc1cccn2c(Nc3ccc4c(c3)OCCO4)c(-c3ccc(Br)o3)nc12 | · | · | · | · | – | ·
Cc1cc(C(=O)COc2ccc(C#N)cc2)c(C)n1-c1ccc2c(c1)OCO2 | – | – | – | – | · | –[10 µM]
CCOC(=O)C1=C(C)NC(=S)NC1c1ccsc1 (centres undefined) | 7.1µM | – | – | · | · | –
CC1(NC(=O)C2CCCCC2)CCS(=O)(=O)C1 (centres undefined) | – | – | – | · | · | –
Cc1ccc(NC(=O)COC(=O)/C=C/c2cccs2)cc1 | – | – | – | 28µM | · | –[10 µM]
CN(C)S(=O)(=O)c1ccc2c(c1)nc(CCC(=O)NCc1ccc(Cl)cc1)n2C | – | ? | – | · | · | 0.63µM
Cc1cc(OCC(C)C)ccc1/C(O)=C1/C(=O)C(=O)N(Cc2cccnc2)C1c1ccncc1 (centres undefined) | ? | – | 4.5µM | – | ? | –[10 µM]
CN(C)C(=O)Nc1ccccc1CC[N+](=O)[O-] | ? | – | – | · | · | ?
CCc1ccc(/C=C\C(=O)N2CCc3ccccc3C2)cc1 | – | ? | – | 11µM | – | –
Cc1cccc(-n2c(C)cc(C(=O)NC3CCCCC3)c2C)c1 | – | – | – | 0.71µM | – | –[10 µM]
CCOC(=O)N1CCN(c2ncnc3c2[nH]c2ccc(F)cc23)CC1 | – | 7.1µM | – | – | – | –
Cc1cc(F)c(Nc2ncnc3cc(OCc4ccccc4)ccc23)cc1O | – | · | – | – | · | –
CCOc1ccc(S(=O)(=O)O)c2cccnc12 | · | – | · | · | · | –
CCOc1ccc(C(=O)CC(Sc2ccc(C)cc2)C(=O)O)cc1 (centres undefined) | 1.6µM | ? | – | · | · | –[10 µM]
O=C(Nc1nc(-c2ccccn2)cs1)c1ccccc1-n1cnnn1 | 10µM | –[9.22 µM] | · | · | · | –[10 µM]
CCCOc1ccc(/C=C2\SC(=S)N(CC3CCCO3)C2=O)cc1 (centres undefined) | 6.3µM | – | – | – | · | –[0.074 µM]
CC(=O)Nc1c(I)c(C(=O)N[C@H]2[C@@H](O)[C@H](O)[C@H](CO)O[C@@H]2O)c(I)c(N(C)C(C)=O)c1I | – | – | – | – | – | –
Cc1ccc(-n2ncc3c(=O)n(CC(=O)OCc4ccccc4)cnc32)cc1 | ? | – | – | – | – | –
O=C(CN1C(=O)NC2(CCCCCCC2)C1=O)N1CCN(C(=O)c2ccco2)CC1 | 11µM | – | – | – | – | –[10 µM]
N#CC(=C1CCCC1)c1nc(-c2ccccc2)cs1 | – | – | – | – | – | –
